Test results taken from PubChem BioAssay (NCI).
This is part of a sample that, as a whole, favours compounds with a hit. Of some 83,000 tested, about 20% had one in any assay.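 The test compound was applied at a single concentration to cells in 96-well plates for 48 hours, and percent growth was recorded.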 A number with no mark means an inactive call. Calls of active or inactive are those of the source. The calls were made as follows: active = growth percent below 10; inactive = the rest.

What was measured:
Test in all cases: NCI-60 one-dose screen, 48 h (100 = growth as untreated, 0 = no growth, -100 = all killed)
Settings in all cases: 10 µM unless noted
[1] = tested on: NCI-H23 lung
[2] = tested on: NCI-H226 lung
[3] = tested on: NCI-H322M lung
[4] = tested on: HOP-62 NSCLC
[5] = tested on: NCI-H460 lung
[6] = tested on: HOP-92 NSCLC
[7] = tested on: NCI-H522 lung
[8] = tested on: A549/ATCC NSCLC
[9] = tested on: 786-0 renal
[10] = tested on: COLO 205 colon
[11] = tested on: DU-145 prostate
[12] = tested on: K-562 leukemia
[13] = tested on: MALME-3M melanoma
[14] = tested on: MDA-MB-231 breast
[15] = tested on: SF-268 CNS
[16] = tested on: SF-295 CNS
[17] = tested on: SF-539 CNS
[18] = tested on: M14 melanoma
[19] = tested on: RXF 393 renal

Structure (SMILES)	growth [1]	growth [2]	growth [3]	growth [4]	growth [5]	growth [6]	growth [7]	growth [8]	growth [9]	growth [10]	growth [11]	growth [12]	growth [13]	growth [14]	growth [15]	growth [16]	growth [17]	growth [18]	growth [19]
Cc1ccc(N=C2CSc3nnc(-c4csc5c4CCCC5)n3N2)cc1	41%	69.5%	57.9%	27.9%	11.8%	67.7%	29%	26.5%	32.3%	-4.99% (active)	25.4%	10.7%	70.6%	43%	40.8%	-6.51% (active)	-2.46% (active)	5.9% (active)	–
O=C(c1ccccc1)C(c1ccccc1)N1CCOCC1 (configuration not stated)	96.9%	94.8%	105%	94.7%	103%	103%	90.4%	90.2%	104%	109%	107%	96%	103%	105%	99.1%	94.9%	101%	99.8%	–
COc1ccc2c(CCc3ccc(Cl)cc3)c3[n+](cc2c1OC)CCc1cc2c(cc1-3)OCO2	26.1%	71.4%	90.4%	75.8%	10.6%	25%	13.4%	50.7%	73.4%	27.1%	67.5%	33.5%	55.5%	66.7%	49%	43.3%	53.1%	37.9%	–
N#Cc1c(C(F)(F)F)cc(Nc2ccc3nc(NCCN4CCCC4)oc3c2)n2c1nc1ccccc12	81%	82.8%	87.4%	75%	99.4%	51.2%	58.2%	56.7%	26.1%	38.7%	89%	11.8%	–	32.7%	78.8%	74.7%	86.4%	84.4%	55.4%
